Measurements from PubChem BioAssay (NCATS).
Inconclusive results are not listed. Activity calls are given as the source filed them. Unless noted, the call rests on the fitted dose curve.

Molecular target: Cytochrome P450 3A4 (Homo sapiens) (UniProt P08684)
Assay: qHTS Assay for Inhibitors and Substrates of Cytochrome P450 3A4 (AID 884; active means well fitted curve in the direction sought with a large enough effect; an effect the other way counts as inactive or inconclusive; further: nearly all actives have a fitted effect of over 50% in size; further: potency means the concentration at half of the fitted maximal effect; on activity change, negative = inhibition: on the % scale 0 is the no-effect control and ±100 the full control effect)
Conditions: recombinant CYP3A4, Luciferin-PPXE luminescence; series mostly up to 57.1 µM; activity change, negative = inhibition: at the top concentration
Method in brief: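 20 nM human CYP3A4 with 25 uM Luciferin-PPXE (at KM) in 200 mM KPO4, preincubated 10 min with compound; NADPH regeneration started a 60 min RT reaction. Luciferin detected by luminescence, normalized to 57 uM ketoconazole as full inhibition.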

Cytochrome P450 3A4 (Homo sapiens), sequence (P08684 whole entry, looked up): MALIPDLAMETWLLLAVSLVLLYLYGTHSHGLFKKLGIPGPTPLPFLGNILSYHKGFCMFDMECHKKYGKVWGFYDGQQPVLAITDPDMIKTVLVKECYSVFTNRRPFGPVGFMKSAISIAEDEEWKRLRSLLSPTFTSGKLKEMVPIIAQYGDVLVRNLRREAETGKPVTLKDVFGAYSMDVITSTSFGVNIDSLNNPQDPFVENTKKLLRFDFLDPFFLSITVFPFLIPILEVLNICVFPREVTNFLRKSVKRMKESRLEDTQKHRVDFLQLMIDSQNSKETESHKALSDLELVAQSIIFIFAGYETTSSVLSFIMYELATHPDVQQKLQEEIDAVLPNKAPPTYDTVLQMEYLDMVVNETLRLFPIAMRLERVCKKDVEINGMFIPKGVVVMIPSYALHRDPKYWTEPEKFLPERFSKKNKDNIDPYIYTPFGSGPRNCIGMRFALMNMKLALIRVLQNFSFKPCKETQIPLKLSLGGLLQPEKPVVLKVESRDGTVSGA

Potency, active:
c1csc(CNc2ccnc(-c3ccoc3)n2)c1 7940 nM
Cc1cccc(CNc2cc(-c3c(C)noc3C)ncn2)c1 5010 nM
COc1cccc(-c2cncnc2N(C)Cc2ccco2)c1 2510 nM
CN(C)C(=O)c1ccc(-c2cncnc2NCCc2cnc[nH]2)cc1 6310 nM
FC(F)(F)c1ccccc1-c1nccc(NCc2cccs2)n1 2000 nM
FC(F)(F)c1ccccc1-c1ccc2ncnc(NCc3cccnc3)c2c1 1580 nM
COc1ccc(CNc2ncnc3ccc(-c4cccnc4)cc23)c(OC)c1 1260 nM
c1csc(CNc2ncnc3ccc(-c4ccoc4)cc23)c1 7940 nM
Cc1noc(C)c1-c1cncnc1NCc1ccccc1 2000 nM

Activity change, negative = inhibition, inactive:
c1ccc(Nc2cc(-c3ccoc3)ncn2)cc1 25.6%
Cc1ccccc1-c1cc(Nc2ccccc2)ncn1 41.2%

Molecular target: Cytochrome P450 3A4 (Homo sapiens) (UniProt P08684)
Assay: qHTS Assay for Activators of Cytochrome P450 3A4 (AID 885; active means well fitted curve in the direction sought with a large enough effect; an effect the other way counts as inactive or inconclusive; further: nearly all actives have a fitted effect of over 65% in size)
Conditions: recombinant CYP3A4, Luciferin-PPXE luminescence, 60 min; series mostly up to 57.1 µM; activity change, positive = activation: at the top concentration
Method in brief: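 20nM CYP3A4 + 25uM Luciferin-PPXE (=KM), 200mM KPO4; cpd 10 min RT; NADPH regen, 60 min RT; stop w/ detection buffer, 20 min; luminescence. Normalized to 57 uM ketoconazole.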

Activity change, positive = activation, inactive:
c1csc(CNc2ccnc(-c3ccoc3)n2)c1 -99.5%
Cc1ccccc1-c1nccc(NCCN2CCOCC2)n1 -66.8%
Cc1cccc(CNc2cc(-c3c(C)noc3C)ncn2)c1 -93.5%
CCNc1ncc2nc(-c3ccccc3)c(=O)n(Cc3cccs3)c2n1 -92.8%
COCCNc1nc(-c2ccccc2Cl)nc2ccccc12 -89.4%
CN(C)C(=O)c1ccc(-c2cncnc2NCCc2cnc[nH]2)cc1 -90.5%
FC(F)(F)c1ccccc1-c1nccc(NCc2cccs2)n1 -91.3%
Cn1c(=O)c(-c2ccccc2)nc2cncnc21 -44.5%
FC(F)(F)c1ccccc1-c1ccc2ncnc(NCc3cccnc3)c2c1 -105%
CCNc1ncc2nc(-c3cccs3)c(=O)n(C)c2n1 -38.7%
COc1ccc(CNc2ncnc3ccc(-c4cccnc4)cc23)c(OC)c1 -105%
c1csc(CNc2ncnc3ccc(-c4ccoc4)cc23)c1 -77.8%
Cc1noc(C)c1-c1ccc2ncnc(N3CCN(C)CC3)c2c1 -87.9%
Cc1noc(C)c1-c1cncnc1NCc1ccccc1 -98.4%
COCCNc1ncnc2ccc(-c3cccc(OC)c3)cc12 -108%
FC(F)(F)c1ccccc1-c1nc(NCCN2CCOCC2)c2ccccc2n1 -91.9%

Molecular target: Cytochrome P450 2D6 (Homo sapiens) (UniProt P10635)
Sequence (P10635 whole entry, looked up): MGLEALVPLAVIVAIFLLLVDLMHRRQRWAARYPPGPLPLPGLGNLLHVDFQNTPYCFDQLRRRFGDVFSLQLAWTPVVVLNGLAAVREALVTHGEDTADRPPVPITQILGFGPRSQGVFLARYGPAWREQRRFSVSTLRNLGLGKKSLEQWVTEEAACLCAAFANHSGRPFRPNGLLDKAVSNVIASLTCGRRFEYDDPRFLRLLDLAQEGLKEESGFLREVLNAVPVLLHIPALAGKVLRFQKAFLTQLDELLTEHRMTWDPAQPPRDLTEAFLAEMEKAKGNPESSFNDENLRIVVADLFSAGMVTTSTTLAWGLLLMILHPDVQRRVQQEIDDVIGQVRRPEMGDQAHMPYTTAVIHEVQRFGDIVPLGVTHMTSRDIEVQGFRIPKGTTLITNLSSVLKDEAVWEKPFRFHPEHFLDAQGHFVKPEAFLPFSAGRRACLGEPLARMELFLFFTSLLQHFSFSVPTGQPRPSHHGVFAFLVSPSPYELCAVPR
Assay: qHTS Assay for Inhibitors and Substrates of Cytochrome P450 2D6 (AID 891; active means well fitted curve in the direction sought with a large enough effect; an effect the other way counts as inactive or inconclusive; further: nearly all actives have a fitted effect of over 60% in size; further: potency means the concentration at half of the fitted maximal effect;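 on activity change, negative = inhibition: luciferin methyl ether substrate demethylated by CYP2D6 with NADPH regeneration; on the % scale 0 is the no-effect control and ±100 the full control effect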)
Conditions: recombinant CYP2D6, luciferin-ME EGE luminescence; series mostly up to 57.1 µM; activity change, negative = inhibition: at the top concentration
Method in brief: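 Human CYP2D6 (5 nM) with 30 uM Luciferin-ME EGE (at Km) in 100 mM KPO4, compound preincubated 10 min, then NADPH regeneration system for 60 min at room temperature. Luciferin read by luminescence; normalized to 1.43 uM quinidine.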

Potency, active:
c1csc(CNc2ccnc(-c3ccoc3)n2)c1 3160 nM
CN(C)C(=O)c1ccc(-c2cncnc2NCCc2cnc[nH]2)cc1 794 nM
CN(C)Cc1ccccc1-c1nc(N(C)C)c2ccccc2n1 2510 nM
FC(F)(F)c1ccccc1-c1ccc2ncnc(NCc3cccnc3)c2c1 1580 nM

Activity change, negative = inhibition, inactive:
COc1ccc(-n2c(=O)c(-c3cccs3)nc3cnc(N(C)C)nc32)cc1 -4.44%

Molecular target: Cytochrome P450 2C19 (Homo sapiens) (UniProt P33261)
Sequence (P33261 whole entry, looked up): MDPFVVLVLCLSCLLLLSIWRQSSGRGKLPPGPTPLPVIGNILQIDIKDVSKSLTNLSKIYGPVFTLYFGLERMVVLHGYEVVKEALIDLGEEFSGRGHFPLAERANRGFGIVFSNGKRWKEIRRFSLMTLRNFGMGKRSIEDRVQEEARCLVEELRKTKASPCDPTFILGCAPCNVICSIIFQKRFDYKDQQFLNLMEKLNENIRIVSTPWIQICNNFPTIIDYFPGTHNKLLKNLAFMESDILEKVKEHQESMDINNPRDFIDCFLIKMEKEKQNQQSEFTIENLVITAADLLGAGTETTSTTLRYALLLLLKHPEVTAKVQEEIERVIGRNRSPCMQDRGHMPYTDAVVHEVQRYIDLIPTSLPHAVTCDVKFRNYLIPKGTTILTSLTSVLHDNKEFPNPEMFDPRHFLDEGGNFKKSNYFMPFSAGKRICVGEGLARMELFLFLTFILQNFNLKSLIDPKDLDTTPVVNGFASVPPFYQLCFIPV
Assay: qHTS Assay for Inhibitors and Substrates of Cytochrome P450 2C19 (AID 899; active means well fitted curve in the direction sought with a large enough effect; an effect the other way counts as inactive or inconclusive; further: nearly all actives have a fitted effect of over 60% in size; further: potency means the concentration at half of the fitted maximal effect; on activity, negative = inhibition: on the % scale 0 is the no-effect control and ±100 the full control effect)
Conditions: recombinant CYP2C19, luciferin-H EGE luminescence; series mostly up to 57.1 µM; activity, negative = inhibition: at the top concentration
Method in brief: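 Human CYP2C19 (5nM) with Luciferin-H EGE at 10uM (its KM) in 50mM KPO4 was preincubated with compound for 10 min at 37C. NADPH regeneration started a 60 min 37C reaction. Luciferin was read by luminescence, normalized to 57uM ketoconazole.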

Potency, active:
FC(F)(F)c1ccccc1-c1nccc(NCc2cccs2)n1 2000 nM
FC(F)(F)c1ccccc1-c1ccc2ncnc(NCc3cccnc3)c2c1 7.9 nM
c1csc(CNc2ncnc3ccc(-c4ccoc4)cc23)c1 6310 nM
Cc1ccccc1-c1cc(Nc2ccccc2)ncn1 3160 nM

activity, negative = inhibition, inactive:
COc1ccc(-n2c(=O)c(-c3cccs3)nc3cnc(N(C)C)nc32)cc1 47.4%
CN1CCN(c2ncc3ncc(=O)n(CCC#N)c3n2)CC1 58.8%

System: not listed separately
Assay: qHTS Assay for Identification of Small Molecule Agonists for Hypoxia Response Element Signaling Pathway (AID 914; active means well fitted activation curve with a large enough effect in the signal ratio, with a control signal flat, not every such curve was filed as active; the % refers to the signal ratio; further: potency means the concentration at half of the fitted maximal effect; on activation: % of control where 0% means no effect)
Conditions: ME-180 (cervical carcinoma) HRE-bla reporter, beta-lactamase ratio, CoCl2, 17 h; activation: hits give high values
Method in brief: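 Read-out: CCF4 FRET ratio of 460nm to 530nm emission (excitation 405nm) after 2.5 hours at room temperature, taken from HRE-bla ME-180 cells that had been exposed to compound and EC50 CoCl2 for 17 hours.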

Potency, active:
CCNc1ncc2nc(-c3ccccc3)c(=O)n(Cc3cccs3)c2n1 3160 nM
CCNc1ncc2nc(-c3cccs3)c(=O)n(C)c2n1 3160 nM

activation, inactive:
c1ccc(Nc2cc(-c3ccoc3)ncn2)cc1 -8.49%
O=c1c(-c2cc(F)cc(F)c2)nc2cnc(Nc3ccccc3)nc2n1C[C@H]1CCCO1 -17%
Cc1noc(C)c1-c1cncnc1NCc1ccccc1 4.46%

System: not listed separately
Assay: qHTS Assay for Lipid Storage Modulators (AID 1519); further: on the % scale 0 is the no-effect control and ±100 the full control effect
Conditions: Drosophila S3 cells, BODIPY lipid droplet/cell ratio, laser cytometry; at 57.5 µM (top of the series); cells loaded with oleic acid
Method in brief: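 Cells seeded at 5,000 per well were treated with compounds over a concentration series and loaded with oleic acid (400 uM, as added). Lipid droplet fluorescence (488 nm excitation, 500-530 nm channel) was read by laser-scanning cytometry and normalized to 20 uM Triacsin C.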

Activity change, negative = inhibition, inactive:
Cc1noc(C)c1-c1nccc(N2CCOCC2)n1 6.74%
CNc1nc(-c2ccc3c(c2)OCO3)nc2ccccc12 -5.22%
O=c1c(-c2ccccc2)nc2cnc(Nc3ccccc3)nc2n1Cc1cccs1 -3.34%
c1csc(CNc2ccnc(-c3ccoc3)n2)c1 5%
Cc1ccccc1-c1nccc(NCCN2CCOCC2)n1 3.61%
CCNc1ncc2nc(-c3ccc(OC)cc3)c(=O)n(C[C@H]3CCCO3)c2n1 -3.19%
CC(=O)NCCNc1nc(-c2cccnc2)nc2ccccc12 5.64%
Cc1cccc(CNc2cc(-c3c(C)noc3C)ncn2)c1 8.24%
CCNc1ncc2ncc(=O)n(CCOC)c2n1 6.16%
CCNc1ncc2nc(-c3ccccc3)c(=O)n(Cc3cccs3)c2n1 1.76%
COCCNc1nc(-c2ccccc2Cl)nc2ccccc12 3.23%
COc1cccc(-c2cncnc2N(C)Cc2ccco2)c1 6.72%
CN(C)C(=O)c1ccc(-c2cncnc2NCCc2cnc[nH]2)cc1 3.4%
Cc1cnc(CNc2ccnc(-c3ccccc3C(F)(F)F)n2)cn1 8.15%
FC(F)(F)c1ccccc1-c1nccc(NCc2cccs2)n1 5.22%
c1cncc(-c2cncnc2NC2CCNCC2)c1 6.71%
c1ccc(Nc2cc(-c3ccoc3)ncn2)cc1 8.08%
Cn1c(=O)c(-c2ccccc2)nc2cncnc21 6.1%
CN(C)Cc1ccccc1-c1nc(N(C)C)c2ccccc2n1 -2.91%
CN(C)c1ncc2nc(-c3ccc(F)cc3)c(=O)n(C)c2n1 8.24%
O=c1cnc2cnc(Oc3cccc(Cl)c3)nc2n1C[C@H]1CCCO1 5.57%
O=c1c(-c2cc(F)cc(F)c2)nc2cnc(Nc3ccccc3)nc2n1C[C@H]1CCCO1 -10.6%
CCNc1ncc2nc(-c3ccc(F)cc3)c(=O)n(CCOC)c2n1 6.73%
CCNc1ncc2nc(C)c(=O)n(CCC#N)c2n1 3.22%
FC(F)(F)c1ccccc1-c1ccc2ncnc(NCc3cccnc3)c2c1 -7.13%
CCNc1ncc2nc(-c3cccs3)c(=O)n(C)c2n1 -12.5%
COc1ccc(CNc2ncnc3ccc(-c4cccnc4)cc23)c(OC)c1 -5.09%
COc1ccc(-n2c(=O)cnc3cnc(OC)nc32)cc1 4.86%
c1csc(CNc2ncnc3ccc(-c4ccoc4)cc23)c1 -0.111%
Cc1noc(C)c1-c1ccc2ncnc(N3CCN(C)CC3)c2c1 0.38%
COc1ccc(-n2c(=O)c(-c3cccs3)nc3cnc(N(C)C)nc32)cc1 7.83%
O=c1cnc2cncnc2n1Cc1ccccc1Cl -7.78%
Cc1ccccc1-c1cc(Nc2ccccc2)ncn1 4.64%
COc1ncc2nc(-c3ccccc3)c(=O)n(-c3ccccc3)c2n1 3.9%
COc1ncc2nc(-c3ccc(F)cc3)c(=O)n(-c3ccccc3)c2n1 2.16%
CN1CCN(c2ncc3ncc(=O)n(CCC#N)c3n2)CC1 6.98%
Cc1noc(C)c1-c1cncnc1NCc1ccccc1 6.38%
COc1cccc(Cn2c(=O)c(-c3ccc(F)cc3)nc3cnc(N(C)C)nc32)c1 7.91%
COCCNc1ncnc2ccc(-c3cccc(OC)c3)cc12 -4.77%
FC(F)(F)c1ccccc1-c1nc(NCCN2CCOCC2)c2ccccc2n1 4.77%
